PMC7862700, “An all-to-all approach to the identification of sequence-specific readers for epigenetic DNA modifications on cytosine”

Tests used:
Assay in all cases: DAPPL (digital affinity profiling via proximity ligation, sequencing); 10 mM Tris-HCl pH 7.5, 50 mM NaCl, 1 mM DTT, 4% glycerol, room temperature, 30 min; GST-TFs on glutathione beads, 16-mer random dsDNA library, 0.1% formaldehyde crosslink after washing; high values mean tight binding
Conditions in all cases: protein: recombinant; tags: N-terminal GST; dsDNA, one strand shown
[1] = biological target: T1, FEV (Homo sapiens, UniProt Q99581 1-238)
T1 sequence: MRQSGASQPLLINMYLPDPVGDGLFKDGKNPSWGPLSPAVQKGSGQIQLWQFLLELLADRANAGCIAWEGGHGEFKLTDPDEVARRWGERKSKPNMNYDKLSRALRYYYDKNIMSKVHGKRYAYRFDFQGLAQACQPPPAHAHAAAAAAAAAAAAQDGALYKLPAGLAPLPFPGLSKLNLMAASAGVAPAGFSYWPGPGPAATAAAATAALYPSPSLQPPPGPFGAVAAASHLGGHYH
Outline: (§1)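 GST fusions of human transcription factors were expressed in yeast and captured with glutathione beads. Once given DNA barcodes and pooled alongside a tag-only sample, they were incubated for 30 min at room temperature with 200 nmole of a random double-stranded 16-mer DNA library in Tris/NaCl/DTT/glycerol buffer, then washed, crosslinked (0.1% formaldehyde), proximity-ligated, PCR-amplified and sequenced on an Illumina NextSeq500. The binding signal of each hexamer is its read frequency for a factor divided by its frequency for the tag-only sample.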

[2] = biological target: ETV5 (Homo sapiens, UniProt P41161 1-510)
ETV5, sequence (P41161 whole entry): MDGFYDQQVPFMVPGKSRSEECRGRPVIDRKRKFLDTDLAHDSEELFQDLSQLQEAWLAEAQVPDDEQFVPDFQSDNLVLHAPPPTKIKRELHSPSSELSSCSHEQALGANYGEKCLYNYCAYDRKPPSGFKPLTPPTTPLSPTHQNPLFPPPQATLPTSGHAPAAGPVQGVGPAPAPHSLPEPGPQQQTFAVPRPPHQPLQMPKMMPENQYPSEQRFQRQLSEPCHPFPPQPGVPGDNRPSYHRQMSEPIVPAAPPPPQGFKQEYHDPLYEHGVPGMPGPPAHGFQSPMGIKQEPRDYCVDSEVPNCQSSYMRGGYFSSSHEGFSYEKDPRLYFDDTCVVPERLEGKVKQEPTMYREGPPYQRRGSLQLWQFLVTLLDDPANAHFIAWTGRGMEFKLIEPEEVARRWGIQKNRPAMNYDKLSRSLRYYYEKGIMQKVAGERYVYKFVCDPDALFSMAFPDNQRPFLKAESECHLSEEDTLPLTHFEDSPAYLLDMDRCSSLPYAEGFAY
Outline: as §1

[3] = biological target: T2, SPIC (Homo sapiens, UniProt Q8N5J4 1-248)
T2 sequence: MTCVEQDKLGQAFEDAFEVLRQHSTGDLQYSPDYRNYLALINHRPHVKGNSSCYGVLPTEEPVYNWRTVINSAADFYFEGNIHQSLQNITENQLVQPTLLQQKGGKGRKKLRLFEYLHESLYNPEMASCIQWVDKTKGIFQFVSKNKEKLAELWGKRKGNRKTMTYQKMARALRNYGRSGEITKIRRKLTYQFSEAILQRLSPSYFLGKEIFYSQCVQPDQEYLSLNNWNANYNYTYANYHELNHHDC
Outline: as §1

[4] = biological target: ELF4 (Homo sapiens, UniProt Q99607 1-663)
ELF4, sequence (Q99607 whole entry): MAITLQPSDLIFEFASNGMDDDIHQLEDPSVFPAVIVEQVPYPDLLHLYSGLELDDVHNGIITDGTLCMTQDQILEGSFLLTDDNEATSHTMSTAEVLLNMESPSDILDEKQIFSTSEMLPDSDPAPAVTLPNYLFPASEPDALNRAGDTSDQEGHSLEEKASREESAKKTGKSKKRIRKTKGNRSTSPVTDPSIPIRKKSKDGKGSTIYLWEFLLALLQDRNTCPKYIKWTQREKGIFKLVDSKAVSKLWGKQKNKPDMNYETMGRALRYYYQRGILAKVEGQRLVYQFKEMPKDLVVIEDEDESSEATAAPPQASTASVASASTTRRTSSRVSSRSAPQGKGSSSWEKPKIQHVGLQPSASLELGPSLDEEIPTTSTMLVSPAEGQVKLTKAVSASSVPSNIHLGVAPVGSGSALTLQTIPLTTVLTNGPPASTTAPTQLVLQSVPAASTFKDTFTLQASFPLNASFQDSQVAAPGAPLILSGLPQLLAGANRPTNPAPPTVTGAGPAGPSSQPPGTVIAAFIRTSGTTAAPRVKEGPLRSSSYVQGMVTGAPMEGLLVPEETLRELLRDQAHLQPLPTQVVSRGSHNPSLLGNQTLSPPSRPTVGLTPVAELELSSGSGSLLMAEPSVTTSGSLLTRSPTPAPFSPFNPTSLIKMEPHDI
Outline: as §1

[5] = biological target: T3, ELK4 (Homo sapiens, UniProt P28324-2 1-405)
T3 sequence: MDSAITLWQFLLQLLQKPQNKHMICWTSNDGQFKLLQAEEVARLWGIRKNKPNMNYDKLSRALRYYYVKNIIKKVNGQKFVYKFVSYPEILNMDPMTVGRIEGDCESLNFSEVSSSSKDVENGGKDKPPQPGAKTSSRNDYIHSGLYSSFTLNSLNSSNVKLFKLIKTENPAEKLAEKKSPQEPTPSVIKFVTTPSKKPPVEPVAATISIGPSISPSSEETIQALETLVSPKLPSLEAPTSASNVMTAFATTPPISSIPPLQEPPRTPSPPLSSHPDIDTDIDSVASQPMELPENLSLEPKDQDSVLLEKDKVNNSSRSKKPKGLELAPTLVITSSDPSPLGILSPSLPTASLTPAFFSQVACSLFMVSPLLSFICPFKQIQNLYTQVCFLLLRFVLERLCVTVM
Outline: as §1

[6] = biological target: T4, ETV2 (Homo sapiens, UniProt O00321 1-342)
T4 sequence: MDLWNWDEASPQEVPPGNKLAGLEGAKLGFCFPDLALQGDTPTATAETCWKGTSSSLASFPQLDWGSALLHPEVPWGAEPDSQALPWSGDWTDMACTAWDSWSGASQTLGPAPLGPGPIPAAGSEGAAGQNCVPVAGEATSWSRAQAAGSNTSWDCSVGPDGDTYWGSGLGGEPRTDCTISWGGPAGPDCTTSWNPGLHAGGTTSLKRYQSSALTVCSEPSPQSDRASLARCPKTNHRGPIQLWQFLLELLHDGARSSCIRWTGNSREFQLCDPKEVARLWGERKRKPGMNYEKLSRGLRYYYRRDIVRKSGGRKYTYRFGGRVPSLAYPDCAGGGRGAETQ
Outline: as §1

[7] = biological target: T5, ELF3 (Homo sapiens, UniProt P78545 1-371)
T5 sequence: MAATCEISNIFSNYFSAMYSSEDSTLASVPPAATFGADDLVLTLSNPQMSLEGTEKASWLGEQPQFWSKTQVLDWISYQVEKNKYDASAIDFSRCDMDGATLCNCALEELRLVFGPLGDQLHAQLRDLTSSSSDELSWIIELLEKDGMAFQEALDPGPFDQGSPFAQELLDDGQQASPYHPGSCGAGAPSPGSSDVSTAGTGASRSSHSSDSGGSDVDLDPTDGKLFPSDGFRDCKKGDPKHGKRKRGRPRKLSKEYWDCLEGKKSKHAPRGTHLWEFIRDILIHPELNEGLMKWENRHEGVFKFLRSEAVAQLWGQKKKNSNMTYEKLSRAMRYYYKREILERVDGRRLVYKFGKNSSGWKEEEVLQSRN
Outline: as §1

[8] = biological target: ETV1 (Homo sapiens, UniProt P50549 1-477)
ETV1, sequence (P50549 whole entry): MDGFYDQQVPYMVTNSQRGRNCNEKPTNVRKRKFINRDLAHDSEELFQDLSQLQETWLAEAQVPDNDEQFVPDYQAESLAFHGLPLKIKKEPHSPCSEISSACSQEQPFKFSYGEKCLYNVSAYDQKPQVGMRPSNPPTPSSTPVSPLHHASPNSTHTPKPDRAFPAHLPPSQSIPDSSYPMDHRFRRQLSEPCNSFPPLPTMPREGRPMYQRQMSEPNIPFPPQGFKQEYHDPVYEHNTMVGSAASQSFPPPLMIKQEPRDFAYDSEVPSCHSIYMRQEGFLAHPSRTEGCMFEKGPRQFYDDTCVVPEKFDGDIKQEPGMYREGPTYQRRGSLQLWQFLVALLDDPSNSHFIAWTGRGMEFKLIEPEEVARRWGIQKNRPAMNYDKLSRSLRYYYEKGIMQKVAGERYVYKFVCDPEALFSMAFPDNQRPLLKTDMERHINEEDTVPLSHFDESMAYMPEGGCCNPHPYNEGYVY
Outline: as §1

[9] = biological target: T6, ERF (Homo sapiens, UniProt P50548 1-548)
T6 sequence: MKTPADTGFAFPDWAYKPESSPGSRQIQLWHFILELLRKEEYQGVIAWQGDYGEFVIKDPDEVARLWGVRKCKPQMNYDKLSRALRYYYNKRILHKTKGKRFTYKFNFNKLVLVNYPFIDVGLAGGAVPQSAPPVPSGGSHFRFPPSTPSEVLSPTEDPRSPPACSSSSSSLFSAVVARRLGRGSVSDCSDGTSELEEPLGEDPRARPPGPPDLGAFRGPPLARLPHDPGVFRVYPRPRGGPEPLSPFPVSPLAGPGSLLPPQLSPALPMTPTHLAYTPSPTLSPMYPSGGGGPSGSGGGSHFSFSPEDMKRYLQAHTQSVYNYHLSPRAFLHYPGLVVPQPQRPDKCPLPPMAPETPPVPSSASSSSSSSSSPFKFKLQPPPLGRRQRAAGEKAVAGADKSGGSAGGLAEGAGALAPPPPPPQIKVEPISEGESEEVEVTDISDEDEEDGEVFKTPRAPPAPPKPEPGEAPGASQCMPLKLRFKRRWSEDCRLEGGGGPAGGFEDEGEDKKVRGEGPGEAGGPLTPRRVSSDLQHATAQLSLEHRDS
Outline: as §1

[10] = biological target: T7, ETV3L (Homo sapiens, UniProt Q6ZN32 1-361)
T7 sequence: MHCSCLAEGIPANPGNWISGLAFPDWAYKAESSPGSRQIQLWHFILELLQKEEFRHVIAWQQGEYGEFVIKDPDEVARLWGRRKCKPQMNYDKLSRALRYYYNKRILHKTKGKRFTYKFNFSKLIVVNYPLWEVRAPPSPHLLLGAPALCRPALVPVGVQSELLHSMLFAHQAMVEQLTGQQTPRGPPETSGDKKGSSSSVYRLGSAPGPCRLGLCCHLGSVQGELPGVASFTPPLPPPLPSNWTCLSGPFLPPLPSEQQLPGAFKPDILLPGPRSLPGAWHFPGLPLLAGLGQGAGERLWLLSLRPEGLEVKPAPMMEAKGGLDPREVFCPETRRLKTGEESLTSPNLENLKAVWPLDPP
Outline: as §1

[11] = biological target: T8, ETS2 (Homo sapiens, UniProt P15036 1-469)
T8 sequence: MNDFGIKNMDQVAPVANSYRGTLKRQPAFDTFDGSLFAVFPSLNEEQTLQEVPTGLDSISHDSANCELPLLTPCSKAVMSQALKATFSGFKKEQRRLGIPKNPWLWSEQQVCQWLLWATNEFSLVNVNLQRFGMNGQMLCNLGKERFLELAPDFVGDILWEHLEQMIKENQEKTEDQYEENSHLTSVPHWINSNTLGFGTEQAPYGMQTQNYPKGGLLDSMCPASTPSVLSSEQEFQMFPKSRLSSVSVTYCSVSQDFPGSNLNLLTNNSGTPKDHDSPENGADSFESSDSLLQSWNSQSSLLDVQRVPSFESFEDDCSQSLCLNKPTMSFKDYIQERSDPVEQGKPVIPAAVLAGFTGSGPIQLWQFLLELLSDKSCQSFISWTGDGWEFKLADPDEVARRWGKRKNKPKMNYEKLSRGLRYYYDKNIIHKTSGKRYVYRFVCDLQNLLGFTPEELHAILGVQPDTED
Outline: as §1

[12] = biological target: T9, SPDEF (Homo sapiens, UniProt O95238 1-335)
T9 sequence: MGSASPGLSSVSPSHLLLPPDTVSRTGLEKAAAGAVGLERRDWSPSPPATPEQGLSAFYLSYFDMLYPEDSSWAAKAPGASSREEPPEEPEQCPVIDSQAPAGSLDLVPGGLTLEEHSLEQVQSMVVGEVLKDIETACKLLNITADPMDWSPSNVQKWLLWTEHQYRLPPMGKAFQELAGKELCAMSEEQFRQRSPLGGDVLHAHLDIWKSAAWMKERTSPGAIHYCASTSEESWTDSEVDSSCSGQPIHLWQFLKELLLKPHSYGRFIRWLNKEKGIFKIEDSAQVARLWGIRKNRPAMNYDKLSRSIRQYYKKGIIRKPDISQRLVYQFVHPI
Outline: as §1

[13] = biological target: T10, ETV7 (Homo sapiens, UniProt Q9Y603 1-341)
T10 sequence: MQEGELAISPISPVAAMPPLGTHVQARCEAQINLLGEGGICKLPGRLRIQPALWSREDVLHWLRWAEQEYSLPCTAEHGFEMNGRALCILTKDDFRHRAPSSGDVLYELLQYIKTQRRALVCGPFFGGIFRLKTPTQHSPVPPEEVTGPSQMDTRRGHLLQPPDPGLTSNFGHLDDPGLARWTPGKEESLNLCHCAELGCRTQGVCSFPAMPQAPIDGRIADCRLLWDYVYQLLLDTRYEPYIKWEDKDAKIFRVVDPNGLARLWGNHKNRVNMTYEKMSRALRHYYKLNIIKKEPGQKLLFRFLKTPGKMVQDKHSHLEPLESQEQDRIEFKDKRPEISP
Outline: as §1

[14] = biological target: T11, ELF5 (Homo sapiens, UniProt Q9UKW6-2 1-255)
T11 sequence: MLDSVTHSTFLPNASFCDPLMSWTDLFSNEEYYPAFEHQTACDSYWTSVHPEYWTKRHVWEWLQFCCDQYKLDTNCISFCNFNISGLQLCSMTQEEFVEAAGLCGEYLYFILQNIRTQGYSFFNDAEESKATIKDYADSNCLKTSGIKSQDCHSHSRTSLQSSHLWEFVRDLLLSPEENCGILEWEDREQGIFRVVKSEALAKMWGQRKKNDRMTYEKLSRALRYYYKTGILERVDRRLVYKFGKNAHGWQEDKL
Outline: as §1

[15] = biological target: T12, ETV3 (Homo sapiens, UniProt P41162-2 1-143)
T12 sequence: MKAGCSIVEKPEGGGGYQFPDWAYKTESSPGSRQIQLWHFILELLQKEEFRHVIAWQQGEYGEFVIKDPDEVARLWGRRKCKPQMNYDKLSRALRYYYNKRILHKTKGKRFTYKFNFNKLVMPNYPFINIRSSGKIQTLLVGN
Outline: as §1

[16] = biological target: ETV6 (Homo sapiens, UniProt P41212 1-452)
ETV6, sequence (P41212 whole entry): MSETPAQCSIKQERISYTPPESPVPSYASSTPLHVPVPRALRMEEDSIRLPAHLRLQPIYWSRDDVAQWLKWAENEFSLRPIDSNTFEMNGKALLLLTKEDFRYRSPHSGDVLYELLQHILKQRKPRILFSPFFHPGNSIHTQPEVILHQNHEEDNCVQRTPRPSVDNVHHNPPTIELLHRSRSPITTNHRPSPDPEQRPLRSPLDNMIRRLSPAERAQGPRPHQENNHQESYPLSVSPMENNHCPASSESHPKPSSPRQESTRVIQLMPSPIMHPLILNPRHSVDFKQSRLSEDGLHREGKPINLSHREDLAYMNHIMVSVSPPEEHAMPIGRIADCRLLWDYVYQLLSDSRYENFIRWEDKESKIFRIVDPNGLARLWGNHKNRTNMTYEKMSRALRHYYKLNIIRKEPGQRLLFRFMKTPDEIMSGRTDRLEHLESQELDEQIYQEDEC
Outline: as §1

Sequence | binding signal [1] | binding signal [2] | binding signal [3] | binding signal [4] | binding signal [5] | binding signal [6] | binding signal [7] | binding signal [8] | binding signal [9] | binding signal [10] | binding signal [11] | binding signal [12] | binding signal [13] | binding signal [14] | binding signal [15] | binding signal [16]
ACACAA | 1.17 fold enrichment (6-mer frequency, TF over GST control) | 1.19 fold enrichment (6-mer frequency, TF over GST control) | 1.22 fold enrichment (6-mer frequency, TF over GST control) | 1.17 fold enrichment (6-mer frequency, TF over GST control) | 1.05 fold enrichment (6-mer frequency, TF over GST control) | 1.1 fold enrichment (6-mer frequency, TF over GST control) | 1.11 fold enrichment (6-mer frequency, TF over GST control) | 1.14 fold enrichment (6-mer frequency, TF over GST control) | 1.26 fold enrichment (6-mer frequency, TF over GST control) | 1.2 fold enrichment (6-mer frequency, TF over GST control) | 1.25 fold enrichment (6-mer frequency, TF over GST control) | 1.17 fold enrichment (6-mer frequency, TF over GST control) | 1.08 fold enrichment (6-mer frequency, TF over GST control) | 1.17 fold enrichment (6-mer frequency, TF over GST control) | 1.13 fold enrichment (6-mer frequency, TF over GST control) | 1.2 fold enrichment (6-mer frequency, TF over GST control)
GGAAGC | 1.74 fold enrichment (6-mer frequency, TF over GST control) | 1.79 fold enrichment (6-mer frequency, TF over GST control) | 1.39 fold enrichment (6-mer frequency, TF over GST control) | 1.4 fold enrichment (6-mer frequency, TF over GST control) | 1.43 fold enrichment (6-mer frequency, TF over GST control) | 1.54 fold enrichment (6-mer frequency, TF over GST control) | 1.48 fold enrichment (6-mer frequency, TF over GST control) | 1.82 fold enrichment (6-mer frequency, TF over GST control) | 1.43 fold enrichment (6-mer frequency, TF over GST control) | 1.5 fold enrichment (6-mer frequency, TF over GST control) | 1.6 fold enrichment (6-mer frequency, TF over GST control) | 1.55 fold enrichment (6-mer frequency, TF over GST control) | 1.62 fold enrichment (6-mer frequency, TF over GST control) | 1.95 fold enrichment (6-mer frequency, TF over GST control) | 1.69 fold enrichment (6-mer frequency, TF over GST control) | 1.92 fold enrichment (6-mer frequency, TF over GST control)
CTGACG | 1.11 fold enrichment (6-mer frequency, TF over GST control) | 1.2 fold enrichment (6-mer frequency, TF over GST control) | 1.13 fold enrichment (6-mer frequency, TF over GST control) | 1.06 fold enrichment (6-mer frequency, TF over GST control) | 1.11 fold enrichment (6-mer frequency, TF over GST control) | 1.35 fold enrichment (6-mer frequency, TF over GST control) | 1.05 fold enrichment (6-mer frequency, TF over GST control) | 1.09 fold enrichment (6-mer frequency, TF over GST control) | 1.17 fold enrichment (6-mer frequency, TF over GST control) | 1.03 fold enrichment (6-mer frequency, TF over GST control) | 1.2 fold enrichment (6-mer frequency, TF over GST control) | 1 fold enrichment (6-mer frequency, TF over GST control) | 1.07 fold enrichment (6-mer frequency, TF over GST control) | 1.09 fold enrichment (6-mer frequency, TF over GST control) | 1.06 fold enrichment (6-mer frequency, TF over GST control) | 1.16 fold enrichment (6-mer frequency, TF over GST control)
